An excerpt weighted towards active compounds, which were near 2.8% of everything screened.
POLI inh: DNA polymerase iota (human) inhibition; Potency, µM (titrated, usually from 115 µM), for the others: top-dose activity, negative = inhibition, usual class: inhibitors; actives 1% (n = 390,000); Pol iota fluorescent replication assay, 10 min; Q9UNA4; further: potency means the concentration at half of the fitted maximal effect
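Pol iota at 10 nM preincubated 15 min with compounds at room temperature; reaction started with fluorescent substrate, 50 nM final. Fluorescence read kinetically at 0 and 10 min; buffer-only wells as negative control.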
WRN helicase inh: WRN helicase (human) inhibition | Q14191 | WRN helicase unwinding, fluorescent forked duplex, kinetic | Potency, µM (series often up to 114 µM), for the others: top-dose activity change, negative = inhibition, most hits filed as inhibitors | actives 0.46% (n = 360,000); further: potency means the concentration at half of the fitted maximal effect; on the % scale 0 is the no-effect control and ±100 the full control effect; nearly all actives have a fitted effect of over 55% in size
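Enzyme (20 nM final) and test compound sit together 15 min at room temperature before substrate addition. Substrate is a single-forked duplex oligonucleotide (100 nM) labelled with fluorophore and quencher, with 2 mM ATP; helicase unwinding raises red fluorescence, read kinetically.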
POLB inh: DNA polymerase beta (human) inhibition | P06746 | Pol beta primer extension/strand displacement, fluorescence kinetic | Potency, µM (titrated, usually from 114 µM), for inactives: top-dose activity change, negative = inhibition, actives largely listed as inhibitors | actives 1.3% (n = 340,000); further: potency means the concentration at half of the fitted maximal effect; on the % scale 0 is the no-effect control and ±100 the full control effect
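Pol beta (10 nM) was preincubated with compound for 15 min at room temperature. The reaction was then started with 50 nM substrate and read immediately and after a further 10 min at room temperature.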
Pol eta inh-1: blocks human DNA polymerase eta activity. actives 1.2% (n = 390,000). AID 588591. Potency, µM (titrated, usually from 114 µM), without a hit: at the highest dose activity change, negative = inhibition, usual class: inhibitors. Q9Y253. recombinant Pol eta, fluorescent DNA replication assay; further: potency means the concentration at half of the fitted maximal effect; on the % scale 0 is the no-effect control and ±100 the full control effect
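Fluorescent replication assay: 50 nM final substrate added after a 15 min room-temperature compound preincubation with 10 nM enzyme. Signal taken at 0 min and again at 10 min.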
PI5P4K alpha inh: inhibitors of human PI5P4K alpha; max response, %; PI5P4Kalpha enzyme, ADP-Glo luminescence, 60 min; hits give low values; P48426; actives 1.2% (n = 330,000); active means max response of -50% or lower; inconclusive means between -30% and -50%; inactive means -30% or higher; further: value at the top dose of about 77 µM; on the % scale 0 is the no-effect control and ±100 the full control effect
Target sequence (P48426 whole entry, looked up): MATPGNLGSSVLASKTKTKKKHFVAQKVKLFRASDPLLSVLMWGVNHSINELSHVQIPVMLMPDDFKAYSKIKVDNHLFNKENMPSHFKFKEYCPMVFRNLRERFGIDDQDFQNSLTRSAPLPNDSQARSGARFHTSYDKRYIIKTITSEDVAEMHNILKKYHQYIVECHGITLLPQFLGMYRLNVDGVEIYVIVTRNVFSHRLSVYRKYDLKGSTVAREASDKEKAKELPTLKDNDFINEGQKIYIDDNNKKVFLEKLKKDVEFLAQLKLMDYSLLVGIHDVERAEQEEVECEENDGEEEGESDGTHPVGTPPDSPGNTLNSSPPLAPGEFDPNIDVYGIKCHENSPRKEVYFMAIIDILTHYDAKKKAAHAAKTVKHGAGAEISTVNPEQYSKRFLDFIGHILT
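ADP-Glo luminescence end-point read after a 60 min room-temperature kinase reaction of PI5P4Kalpha plus substrate, initiated with ATP at 5 microM final. Buffer: 0.038 M HEPES pH 7.4, EGTA, 0.1% CHAPS, 5% DMSO.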
POLK inh: inhibitors of human DNA polymerase kappa; Q9UBT6; purified Pol kappa, fluorescent DNA synthesis assay, 10 min; Potency, µM (doses to about 107 µM), for the others: top-dose activity, negative = inhibition, usual class: inhibitors; actives 0.53% (n = 400,000); AID 588579; further: potency means the concentration at half of the fitted maximal effect; on the % scale 0 is the no-effect control and ±100 the full control effect
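Fluorescent qHTS in 1536-well format: enzyme (10 nM) and compound sat 15 min at room temperature before 50 nM substrate (final) was added. Signal taken at 0 and 10 min; no-enzyme buffer wells were negative controls.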
GALK confirm: confirmation of human galactokinase (GALK) inhibitors; shares compounds with Pol eta inh-1; purified GALK, Kinase-Glo ATP depletion luminescence; Potency, µM (top dose mostly 115 µM), without a hit: at the highest dose activity, negative = inhibition, hits mostly inhibitors; actives 70% (n = 150); AID 2015
GALK redox cs: generates H2O2 by redox cycling, flagging GALK artifacts | Potency, µM (titrated, usually from 115 µM), without a hit: top-dose activity change, negative = H2O2 signal, most hits filed as inhibitors | AID 2035 | shares compounds with Pol eta inh-1 | Phenol red-HRP H2O2 redox cycling, absorbance 600 nm | actives 40% (n = 150)
HEK293 viability: HEK-293 cytotoxicity, GALK inhibitor secondary; shares compounds with Pol eta inh-1; HEK-293 viability, ATP luminescence (CellTiter-Glo), 24/48 h; Potency, µM (doses to about 46.1 µM), for the others: at the highest dose activity change, negative = cytotoxicity, most hits filed as inhibitors; actives 10% (n = 170); AID 2547; further: potency means the concentration at half of the fitted maximal effect; on the % scale 0 is the no-effect control and ±100 the full control effect
Pol eta inh-2: confirmation of human DNA polymerase eta inhibitors; shares compounds with Pol eta inh-1; Pol eta primer extension, TAMRA/BHQ fluorescence, 10 min; Potency, µM, hits mostly inhibitors; actives 64% (n = 2,600); further: potency means the concentration at half of the fitted maximal effect
An asterisk follows results filed as active; u = inconclusive; x = not tested or not shown; ! = a repeat was not active; [ ] = another dose, or the depositor's remark. Unless noted, the call rests on the fitted dose curve; in most records, active means well fitted curve in the direction sought with a large enough effect; inconclusive means small, poorly fitted or top-dose-only effect, or another doubt; inactive means no such curve, though single readings can be large; an effect the other way counts as inactive or inconclusive.

SMILES	POLI inh	WRN helicase inh	POLB inh	Pol eta inh-1	PI5P4K alpha inh	POLK inh	Pol eta inh-2	others
Nc1ncc(S(=O)(=O)c2ccc(Cl)cc2)c(N)n1	u	8%	-1%	-25%	-4	-3%	x
O=c1oc2ccccc2c(O)c1C(c1ccc([N+](=O)[O-])cc1)c1c(O)c2ccccc2oc1=O	u	u	50µM*	20µM*	u	u	x	GALK confirm=27µM*;GALK redox cs=5%;HEK293 viability=-2%
CCCCn1c(NC(=O)c2ccco2)c(C(=O)OCC)c2nc3ccccc3nc21	84%	u	20%	u	x	-5%	x
Cc1ccsc1/C=C1\C(=O)NC(=S)N(C)C1=O	u	50µM*	25%	-17%	-84*	3%	x
O=C(O)c1cc(O)c(O)c(O)c1	x	x	x	x	x	10µM*!	x
O=C(Nc1cccc(F)c1)N1CC2(CCNCC2)C1	x	x	x	x	x	-3%[60.1 µM]	x
CCOC(=O)CC(SP1(=S)OCC2(CCCCC2)CO1)C(=O)OCC (configuration not stated)	u	-29%	x	u	-16	-36%	67*
C[C@@H]1CO1	x	x	x	x	x	17%[60.1 µM]	x
O=C(O)Cn1cc(/C=C2\C(=O)NC(=O)N(c3ccc(Cl)cc3)C2=O)c2ccccc21	u	u	2%	u	-22	-10%	x
Cc1ccc(CNC(=O)C(=O)NCC(c2cccnc2)N2CCN(c3ccc(F)cc3)CC2)cc1 (configuration not stated)	29%	x	u	-17%	x	-4%	x
CC/C(=N\NC(=O)c1ccccc1O)c1c(O)n(C2CCCCC2)c(=O)[nH]c1=O	12%	-9%	0%	-13%	-74*	-4%	x
C[C@H](N)C(=O)NCC(=O)N[C@H]1CSSC[C@@H](C(=O)O)NC(=O)[C@H](CO)NC(=O)[C@H]([C@@H](C)O)NC(=O)[C@H](Cc2ccccc2)NC(=O)[C@H]([C@@H](C)O)NC(=O)[C@H](CCCCN)NC(=O)[C@H](Cc2c[nH]c3ccccc23)NC(=O)[C@H](Cc2ccccc2)NC(=O)[C@H](Cc2ccccc2)NC(=O)[C@H](CC(N)=O)NC(=O)[C@H](CCCCN)NC1=O	x	x	x	x	x	5%[60.1 µM]	x
Cc1ccc2nc3sc(=O)sc3nc2c1	x	x	x	x	x	6%[60.1 µM]	x
CNCC(O)c1ccc(OC(=O)C(C)(C)C)c(OC(=O)C(C)(C)C)c1 (configuration not stated)	u	8%	x	-13%	21	-18%	x
CC1=CC(=O)c2c(O)cccc2C1=O	x	x	x	x	x	10µM*!	x
CCOC(=O)c1c(/N=C/c2c(O)n(-c3ccccc3F)c(=S)[nH]c2=O)sc2c1CCCC2	u	u	13%	-4%	u	-4%	x
CCn1nc(-c2cccs2)nc2c(=O)n(C)c(=O)nc1-2	-154%	-34%	1%	0.79µM*	0	-12%	x	GALK confirm=0.21µM*;GALK redox cs=0.27µM*;HEK293 viability=u

Bioassay records as filed in PubChem BioAssay.
